# Experimental data published in PubChem BioAssay (NCATS).
# A number with no mark means an inactive call. Inconclusive results are not listed. A call without a number means that no potency is given here. The source made the active and inactive calls. Calls come from the whole dose curve; as a rule, active = well fitted curve in the direction sought with a large enough effect; inconclusive = small, poorly fitted or top-dose-only effect, or another doubt; inactive = no such curve, though single readings can be large; an effect the other way counts as inactive or inconclusive.
# Key:
# [1] = system: Zika virus NS2B-NS3 protease (linked construct); assay: Primary screen NINDS Rhodamine qHTS for Zika virus inhibitors (AID 1347160); note: nearly all actives have a fitted effect of over 55% in size
# How it was run: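 Enzyme (25 nM, linked NS2B-NS3) was preincubated 15 min with compound in 10 mM Tris-HCl pH 8.0, 0.01% Tween 20. Rhodamine110 substrate (1.5 microM) was then added and fluorescence read at start and after 15 min.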
# [2] = biological target: Calcium and integrin-binding protein 1 (Homo sapiens) (UniProt Q99828); assay: Primary qHTS for Identification of Calcium Integrin Binding Protein 1 (CIB1) Competitor (AID 1508620);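 note: GST tagged CIB1 binding a fluorescein labelled alphaIIb integrin peptide tracer; top concentration of the series differs between compounds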
# Sequence of Calcium and integrin-binding protein 1 (Homo sapiens) (Q99828 whole entry, looked up): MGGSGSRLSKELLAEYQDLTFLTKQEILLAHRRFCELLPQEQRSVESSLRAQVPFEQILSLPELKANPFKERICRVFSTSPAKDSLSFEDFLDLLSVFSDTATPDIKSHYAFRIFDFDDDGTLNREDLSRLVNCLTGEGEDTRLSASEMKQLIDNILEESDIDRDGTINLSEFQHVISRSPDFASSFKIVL
# How it was run: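 Fluorescence polarization competition: CIB1-GST (1 uM final) preincubated with compound 15 min at room temperature, then FITC-labeled alphaIIb peptide (100 nM final) added for another 15 min. Polarization read at Ex 480/Em 540.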
# [3] = biological target: Glutathione peroxidase 1 (Homo sapiens) (UniProt P07203); assay: Primary qHTS Assay for Inhibitors of Recombinant Selenoprotein Glutathione Peroxidase 1 (GPX1) (AID 1845191); note: nearly all actives have a fitted effect of over 65% in size
# Sequence of Glutathione peroxidase 1 (Homo sapiens) (P07203 whole entry, looked up): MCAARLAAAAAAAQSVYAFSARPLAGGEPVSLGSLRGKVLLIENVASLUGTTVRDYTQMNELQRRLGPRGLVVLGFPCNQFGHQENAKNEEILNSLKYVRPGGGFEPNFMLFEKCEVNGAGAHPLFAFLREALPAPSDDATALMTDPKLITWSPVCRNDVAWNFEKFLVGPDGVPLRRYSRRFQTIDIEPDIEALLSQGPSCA
# How it was run: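 GPX1 10 nM, GR 100 nM, GSH 1 mM, NADPH 0.5 mM, CHP 0.5 mM (final). 30-min cpd preincubation, RT. Ex340/Em450 read t=0, t=15 min.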
# [4] = biological target: Phospholipid hydroperoxide glutathione peroxidase GPX4 (Homo sapiens) (UniProt P36969); assay: Primary qHTS Assay for Inhibitors of Recombinant Selenoprotein Glutathione Peroxidase 4 (GPX4) (AID 1845192); note: nearly all actives have a fitted effect of over 65% in size
# Sequence of Phospholipid hydroperoxide glutathione peroxidase GPX4 (Homo sapiens) (P36969 whole entry, looked up): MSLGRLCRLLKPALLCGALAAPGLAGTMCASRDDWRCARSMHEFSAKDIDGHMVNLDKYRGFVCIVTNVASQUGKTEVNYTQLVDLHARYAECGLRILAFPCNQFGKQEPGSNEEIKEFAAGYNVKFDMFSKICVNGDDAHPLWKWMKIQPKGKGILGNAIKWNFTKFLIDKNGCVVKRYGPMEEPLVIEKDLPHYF
# How it was run: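 qHTS, GR-coupled: GPX4 200 nM + cpd 30 min RT → GSH 1 mM, NADPH 0.5 mM, GR 100 nM → CHP 0.5 mM start; fluor 340/450 at t0 and t15 min; no-enzyme wells as control.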
# [5] = biological target: Luciferin 4-monooxygenase (Photinus pyralis) (UniProt P08659); assay: Primary firefly luciferase (FLuc) qHTS assay for identification of artifact compounds. (AID 1845220); conditions: outcome: dose series up to 54.1 µM unless noted; note: nearly all actives have a fitted effect of over 60% in size
# How it was run: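 In this counter-screen for luciferase artifacts, test compounds met substrate (10 uM each luciferin and ATP) before 10 nM enzyme started the reaction. Light output was measured 5 min later.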
# [6] = system: Nanoluciferase (engineered Oplophorus gracilirostris luciferase); assay: Primary Nanoluciferase (NLuc) qHTS assay for identification of artifact compounds. (AID 1845222);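 note: NLuc secreted into diluted conditioned medium of S16 cells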
# How it was run: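 Using secreted nanoluciferase in S16 culture medium (0.22 um filtered, 1:55 dilution), compounds were preincubated 15 min at RT. Signal was generated with Nano-Glo reagent (1:100) over 5 min.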
# [7] = Primary redox qHTS assay for identification of artifact compounds. (AID 1845223); note: potency is the fitted concentration of half-maximal effect
# How it was run: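 Redox-cycling detection via DTT (250 uM final) oxidation coupled to Amplex Red (25 uM)/HRP (250 mU/mL) in HBSS. 15 min preincubation plus 30 min after DTT, room temperature. Ex/Em 525/598 nm; 4-parameter Hill fit against DMSO and 10 uM DA3003.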
# CRL-7250 = normal cell line; assay: Cytotoxic Profiling of Annotated Libraries Using Quantitative High-Throughput Screening (AID 1296008); conditions: Five cell lines viability, CellTiter-Glo ATP luminescence, 48-72 h; max response: active compounds read low; note: nearly all actives have a fitted effect of over 60% in size; note: potency is the fitted concentration of half-maximal effect
# How it was run: (§1)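 Compounds were pin-transferred onto cells and incubated 48 or 72 hr at 37 degree Celsius, 95% humidity. CellTiter-Glo was added, plates sat 10 min at room temperature, then ATP-coupled luminescence was imaged as the viability read-out.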
# NIH3T3 = assay: as above; conditions: Five cell lines viability, CellTiter-Glo ATP luminescence, 48-72 h; max response: active compounds read low
# How it was run: as §1
# C33A = assay: Primary qHTS to identify gynecologic anti-cancer compounds using libraries of approved drugs and bioactive compounds (AID 1345084); conditions: Gynecologic cancer cell panel viability, ATPlite luminescence, 48 h; series mostly up to 57.5 µM; note: nearly all actives have a fitted effect of over 55% in size; note: potency is the fitted concentration of half-maximal effect
# How it was run: (§2)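 Cells, 1,000 per well, plated 16 h, then exposed 48 h at 37 C to compounds. Viability by ATPlite luminescence after 15 min at room temperature.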
# CAOV3 = assay: as above; conditions: Gynecologic cancer cell panel viability, ATPlite luminescence, 48 h; series mostly up to 57.5 µM
# How it was run: as §2
# CASKI = assay: as above; conditions: Gynecologic cancer cell panel viability, ATPlite luminescence, 48 h; series mostly up to 57.5 µM
# How it was run: as §2
# Es-2 = assay: as above; conditions: Gynecologic cancer cell panel viability, ATPlite luminescence, 48 h; series mostly up to 57.5 µM
# How it was run: as §2
# Hek293T = assay: as above; conditions: Gynecologic cancer cell panel viability, ATPlite luminescence, 48 h, control line for the selectivity index; series mostly up to 57.5 µM
# How it was run: as §2
# JEG-3 = assay: as above; conditions: Gynecologic cancer cell panel viability, ATPlite luminescence, 48 h; series mostly up to 57.5 µM
# How it was run: as §2
# OV90 = assay: as above; conditions: Gynecologic cancer cell panel viability, ATPlite luminescence, 48 h; series mostly up to 57.5 µM
# How it was run: as §2
# PA-1 = assay: as above; conditions: Gynecologic cancer cell panel viability, ATPlite luminescence, 48 h; series mostly up to 57.5 µM
# How it was run: as §2
# Tov-21-G = assay: as above; conditions: Gynecologic cancer cell panel viability, ATPlite luminescence, 48 h; series mostly up to 57.5 µM
# How it was run: as §2
# Tov112D = assay: as above; conditions: Gynecologic cancer cell panel viability, ATPlite luminescence, 48 h; series mostly up to 57.5 µM
# How it was run: as §2
# [8] = Primary fluorescence-based thiol-reactive (MSTI) qHTS assay for identification of artifact compounds. (AID 1845221);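 note: thiol-reactive compounds lower the probe fluorescence signal; nearly all actives have a fitted effect of over 65% in size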
# How it was run: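 MSTI probe at 4 uM final in 2% DMSO/PBS pH 7.4; compounds, 1 h at room temperature in dark. Fluorescence Ex/Em 525/598 nm, normalised to Acetyl-MSTI and MSTI, fitted to 4-parameter Hill.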
compound,measurement,setting,value
COC(=O)C12C(=O)C(C)(O)C(=O)C1(C)C(C)=CC1C34CCC(OC3=O)C(C)(C)C4CCC12C (stereo unspecified),Potency,[1],inactive
same,Potency,[2],inactive
same,Potency,[3],inactive
same,Potency,[4],inactive
same,outcome,[5],inactive
same,Potency,[6],inactive
same,Potency,[7],inactive
same,max response,CRL-7250,-8.47%
same,max response,NIH3T3,-10.7%
same,Potency,C33A,inactive
same,Potency,CAOV3,inactive
same,Potency,CASKI,inactive
same,Potency,Es-2,inactive
same,Potency,Hek293T,inactive
same,Potency,JEG-3,inactive
same,Potency,OV90,inactive
same,Potency,PA-1,inactive
same,Potency,Tov-21-G,inactive
same,Potency,Tov112D,inactive
C=C1C2(C)CC3C(C)(O)C4=CC(=O)OC(C)(C)C4=CCC3(C)C13C(=O)OC(C)C3(O)C2=O (stereo unspecified),Potency,[1],inactive
same,Potency,[4],inactive
same,outcome,[5],inactive
same,Potency,[6],inactive
same,Potency,[7],0.733 µM (active)
same,max response,CRL-7250,-8.29%
same,max response,NIH3T3,-1.67%
same,Potency,C33A,inactive
same,Potency,CAOV3,inactive
same,Potency,CASKI,inactive
same,Potency,Es-2,inactive
same,Potency,Hek293T,inactive
same,Potency,JEG-3,inactive
same,Potency,OV90,inactive
same,Potency,PA-1,inactive
same,Potency,Tov-21-G,inactive
same,Potency,Tov112D,inactive
C=C1C(=O)CC2OC2(C)CC2OC(=O)C(=C)C2C(O)C1OC(=O)/C(C)=C\C (stereo unspecified),Potency,[1],inactive
same,Potency,[3],inactive
same,Potency,[4],inactive
same,outcome,[5],inactive
same,Potency,[8],inactive
same,Potency,[6],inactive
same,Potency,[7],inactive
same,Potency,CRL-7250,10.1 µM (active)
same,Potency,JEG-3,inactive
same,Potency,OV90,inactive
same,Potency,Tov112D,inactive
Fc1cc(F)c2c(c1)C1C=CCC1C(c1cccnc1)N2 (stereo unspecified),Potency,[1],inactive
same,Potency,[2],inactive
same,Potency,[4],inactive
same,outcome,[5],inactive
same,Potency,[6],inactive
same,Potency,[7],inactive
same,Potency,CRL-7250,5.8 µM (active)
same,Potency,C33A,22.4 µM (active)
same,Potency,PA-1,17.8 µM (active)
CN(Cc1cccc(-c2ccncc2)c1)C(=O)Oc1ccc(-c2ccc(C(N)=O)cc2)cc1,Potency,[1],inactive
same,Potency,[2],inactive
same,Potency,[3],inactive
same,Potency,[4],inactive
same,outcome,[5],inactive
same,Potency,[8],inactive
same,Potency,[6],inactive
same,Potency,[7],inactive
same,outcome,CRL-7250,inactive
same,max response,NIH3T3,2.66%
same,Potency,C33A,inactive
same,Potency,CAOV3,inactive
same,Potency,CASKI,inactive
same,Potency,Es-2,inactive
same,Potency,Hek293T,inactive
same,Potency,JEG-3,inactive
same,Potency,OV90,inactive
same,Potency,PA-1,inactive
same,Potency,Tov-21-G,inactive
same,Potency,Tov112D,inactive
COc1ccc2c(c1)c(CCN(C)C)cn2S(=O)(=O)c1ccccc1,Potency,[2],inactive
same,Potency,[3],inactive
same,Potency,[4],inactive
same,outcome,[5],inactive
same,Potency,[8],inactive
same,Potency,[6],inactive
same,Potency,[7],inactive
same,max response,CRL-7250,1.29%
same,outcome,NIH3T3,inactive
same,Potency,C33A,inactive
same,Potency,CAOV3,inactive
same,Potency,CASKI,inactive
same,Potency,Es-2,inactive
same,Potency,Hek293T,inactive
same,Potency,JEG-3,inactive
same,Potency,OV90,inactive
same,Potency,PA-1,inactive
same,Potency,Tov-21-G,inactive
same,Potency,Tov112D,inactive
CN1Cc2c(ccc3c2OCO3)[C@@H]2[C@H]1c1cc3c(cc1C[C@@H]2O)OCO3,Potency,[1],inactive
same,Potency,[2],inactive
same,Potency,[3],inactive
same,outcome,[5],inactive
same,Potency,[8],inactive
same,Potency,[6],inactive
same,Potency,[7],inactive
same,Potency,CRL-7250,4.04 µM (active)
same,Potency,NIH3T3,2.55 µM (active)
same,Potency,C33A,7.08 µM (active)
same,Potency,Es-2,4.47 µM (active)
same,Potency,PA-1,4.47 µM (active)
same,Potency,Tov112D,3.55 µM (active)
C=C(C)C(=O)O[C@H]1[C@@H]2[C@H](C)C(=O)O[C@@H]2C[C@@H](C)[C@@H]2C=CC(=O)[C@]21C,Potency,[1],inactive
same,Potency,[2],inactive
same,Potency,[3],inactive
same,Potency,[4],inactive
same,outcome,[5],inactive
same,Potency,[8],inactive
same,Potency,[6],inactive
same,Potency,[7],inactive
same,Potency,CRL-7250,2.86 µM (active)
same,Potency,NIH3T3,8.05 µM (active)
same,Potency,C33A,12.6 µM (active)
same,Potency,CAOV3,10 µM (active)
same,Potency,Hek293T,5.62 µM (active)
same,Potency,OV90,3.55 µM (active)
same,Potency,PA-1,3.16 µM (active)
same,Potency,Tov-21-G,8.91 µM (active)
same,Potency,Tov112D,8.91 µM (active)
CCCCCn1cc(C(=O)Oc2cccc3cccnc23)c2ccccc21,Potency,[1],inactive
same,Potency,[2],inactive
same,Potency,[3],inactive
same,Potency,[4],inactive
same,outcome,[5],inactive
same,Potency,[8],inactive
same,Potency,[6],inactive
same,Potency,[7],inactive
same,outcome,CRL-7250,inactive
same,max response,NIH3T3,-5.3%
same,Potency,C33A,inactive
same,Potency,CAOV3,inactive
same,Potency,CASKI,inactive
same,Potency,Es-2,inactive
same,Potency,Hek293T,inactive
same,Potency,JEG-3,inactive
same,Potency,OV90,inactive
same,Potency,PA-1,inactive
same,Potency,Tov-21-G,inactive
same,Potency,Tov112D,inactive
COC1CC(O[C@H]2CC[C@@]3(C)C(CCC4C3CC[C@]3(C)C(C5=CC(=O)OC5)CCC43O)C2)OC(C)C1OC1OC(COC2OC(CO)C(O)C(O)C2O)C(O)C(O)C1O (stereo partly specified),Potency,[1],inactive
same,Potency,[2],inactive
same,Potency,[3],inactive
same,Potency,[4],inactive
same,"activity change, negative = inhibition",[5],-3.95% [at 11.6 µM]
same,"activity change, negative = thiol reactive",[8],0.284% [at 11.5 µM]
same,"activity, negative = inhibition",[6],0.592% [at 11.6 µM]
same,redox activity (% of DA3003),[7],16.1% [at 11.5 µM]
same,Potency,CRL-7250,0.693 µM (active)
same,max response,NIH3T3,2.72%
same,Potency,C33A,2.24 µM (active)
same,Potency,Es-2,3.16 µM (active)
same,Potency,Hek293T,3.55 µM (active)
same,Potency,PA-1,2.24 µM (active)
same,Potency,Tov-21-G,2.24 µM (active)
same,Potency,Tov112D,0.794 µM (active)
CN1C(=O)[C@@H](Cc2c[nH]c3ccccc23)N=C(c2ccccc2F)c2ccccc21,Potency,[1],inactive
same,Potency,[2],inactive
same,Potency,[3],inactive
same,Potency,[4],inactive
same,outcome,[5],inactive
same,Potency,[8],inactive
same,Potency,[6],inactive
same,Potency,[7],inactive
same,outcome,CRL-7250,inactive
same,max response,NIH3T3,-3.73%
same,Potency,C33A,inactive
same,Potency,CAOV3,inactive
same,Potency,CASKI,inactive
same,Potency,Es-2,inactive
same,Potency,Hek293T,inactive
same,Potency,JEG-3,inactive
same,Potency,OV90,inactive
same,Potency,PA-1,inactive
same,Potency,Tov-21-G,inactive
same,Potency,Tov112D,inactive
C[C@@H]1O[C@@H](OC2CCC3(C=O)C(CCC4C3CCC3(C)C(C5=CC(=O)OC5)C(O)CC43O)C2)[C@H](O)[C@H](O)[C@H]1O[C@@H]1O[C@H](CO)[C@@H](O)[C@H](O)[C@H]1O (stereo partly specified),Potency,[1],inactive
same,Potency,[2],inactive
same,Potency,[3],inactive
same,Potency,[4],inactive
same,outcome,[5],inactive [at 25.7 µM]
same,Potency,[6],inactive
same,Potency,[7],inactive
same,Potency,CRL-7250,3.06 µM (active)
same,max response,NIH3T3,4.35%
same,Potency,C33A,5.62 µM (active)
same,Potency,CASKI,inactive
same,Potency,Es-2,6.31 µM (active)
same,Potency,Hek293T,10 µM (active)
same,Potency,Tov-21-G,3.98 µM (active)
same,Potency,Tov112D,3.16 µM (active)
